# According to PubChem BioAssay AID2797 (The Scripps Research Institute Molecular Screening Center, 2010):
# The whole screen tested about 320,000 compounds, of which about 820 (0.26%) were called active. For the sample, actives were picked, then their nearest neighbours and some compounds at random. Unmarked numbers belong to inactive results.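 The calls were made as follows: active = activation above the mean activation of all tested compounds plus 3 SD, per screening run (cut at about 20% in these data); inactive = the rest.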
# Target: Vasopressin V1a receptor (Homo sapiens) (UniProt P37288)
# Experiment: agonists of human V1a receptor, primary screen, counter-screen for OXTR agonist project, fluorescence, CHO-V1R cells (AID 2797);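 also: signal is peak over basal fluorescence ratio across a 100 second FLIPR read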
# Conditions: Fluo-8 calcium fluorescence, agonist mode, at 3 µM, active compounds read high, 0% DMSO, 100% 3 nM vasopressin
# Vasopressin V1a receptor (Homo sapiens), sequence (P37288 whole entry, looked up): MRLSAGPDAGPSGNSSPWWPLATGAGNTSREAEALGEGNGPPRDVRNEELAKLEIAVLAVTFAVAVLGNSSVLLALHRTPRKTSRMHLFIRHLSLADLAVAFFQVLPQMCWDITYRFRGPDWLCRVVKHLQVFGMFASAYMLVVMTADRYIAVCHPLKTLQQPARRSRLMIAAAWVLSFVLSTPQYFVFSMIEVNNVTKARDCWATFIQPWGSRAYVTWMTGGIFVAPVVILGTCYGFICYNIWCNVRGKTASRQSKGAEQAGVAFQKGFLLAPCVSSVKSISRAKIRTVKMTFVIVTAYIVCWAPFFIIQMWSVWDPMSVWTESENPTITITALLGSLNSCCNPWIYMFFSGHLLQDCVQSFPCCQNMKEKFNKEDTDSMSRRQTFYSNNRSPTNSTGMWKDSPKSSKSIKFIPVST
row,SMILES,activation
1,CC(C)=CCCC(C)CN1CCC(n2nccc2NC(=O)c2ccccc2)CC1 (stereo unspecified),0.01%
2,COc1cc(OC)c(-n2c(C)cc(C=O)c2C)cc1Cl,-0.41%
3,Cc1cccn2c(=O)c(/C=C(\C#N)C(N)=O)c(N3CCCCCC3)nc12,-0.28%
4,COc1ccc(N2C(=O)c3cccc4cccc(c34)C2=O)nn1,-0.33%
5,Cc1ccccc1N/C(SCc1ccc(Cl)cc1)=C(/C#N)C(N)=O,-0.5%
6,COc1ccccc1NC(=O)Nc1nc(CC(=O)Nc2ccccc2F)cs1,-0.76%
7,Cc1ccc(O)c(NC(=S)NC(=O)COc2ccc(Br)cc2)c1,56% (active)
8,Cc1nn(C)cc1C(=O)c1ccccc1,0.77%
9,CCSc1nc(C)c(CCOc2cccc(C)c2)c(=O)[nH]1,-0.28%
10,CCS(=O)(=O)c1ccc(O)c(NC(=O)COc2ccc(Cl)cc2)c1,3.1%
11,N#CC1(NC(=O)COC(=O)CCN=C2NS(=O)(=O)c3ccccc32)CCCCC1,0.74%
12,Nc1ccc2nc3c(=O)[nH]c(=S)[nH]c3nc2c1,33.2% (active)
13,Cc1ccc(NC(=S)NC(=O)c2ccc(-c3ccccc3)cc2)cc1,0.62%
14,CCC(C)C(=O)Nc1cc([N+](=O)[O-])ccc1Cl (stereo unspecified),-0.34%
15,CC1CCN(CC(O)COc2ccc(C(=O)c3ccccc3)cc2)CC1 (stereo unspecified),1.88%
16,O=c1c2cc(Br)ccc2nc(-c2cccc(Cl)c2)n1O,39% (active)
17,O=C1Nc2ccccc2/C1=C/c1ccnc2ccccc12,3.16%
18,Cc1nc(-c2ccc(Cl)cc2)sc1C1(C)CC(c2ccccc2F)=NO1 (stereo unspecified),0.6%
19,CCOc1ccc(Cn2nnc(C(=O)NCc3ccccc3)c2N)cc1,27.1% (active)
20,C=CCOCCN(C)C1=NS(=O)(=O)c2ccccc21,-0.21%
21,CCN(CC)c1ccc(/C=N/NC(=O)c2cnccn2)c(O)c1,20.8% (active)
22,COc1cc(NS(=O)(=O)c2ccc(NC(=S)NC(=O)c3ccccc3)cc2)nc(OC)n1,-0.14%
23,COc1ccc(NC(=O)CN(Cc2ccccc2)S(C)(=O)=O)cc1OC,0.58%
24,COc1ccc(C(=O)Nc2cc(C)ccc2NC(=O)COc2ccccc2)cc1,0.75%

row,SMILES,activation
1,O=C(O)/C=C/c1ccc(OCCCF)cc1,0.21%
2,Cc1cccc(NC(=S)NCCc2ccc(Cl)cc2)c1C,0.32%
3,CC(=O)Nc1cccc(NC(=O)CSc2nccn2Cc2ccc(F)cc2)c1,3.25%
4,Cc1cnc(C(=O)OCc2c(C)cc(C(C)(C)C)cc2C)cn1,-0.09%
5,CCN(CC)c1ccc(C(=O)Nn2c(C)nc3ccccc3c2=O)cc1,6.78%
6,CCCc1ccc(C(=O)[C@@H]2[C@@H](C(C)=O)N3c4ccc(F)cc4C=C[C@@H]3[C@@]23C(=O)Nc2ccccc23)cc1,-0.96%
7,Cc1cc(C)nc(SC(C)C(=O)N/N=C/c2cccs2)n1 (stereo unspecified),0.12%
8,C=CCOc1cccc(C2C(C(=O)c3ccc(C)o3)=C(O)C(=O)N2CCCn2ccnc2)c1 (stereo unspecified),-0.49%
9,COCCCNC(=S)NCCNc1nc2cc(C)c(C)cc2cc1C#N,-0.33%
10,Nc1c(C(=O)c2cccs2)sc2nsc(SCCN3CCCCC3)c12,34.8% (active)
11,COc1ccc(C(=O)NNC(=S)NC(=O)c2ccccc2[N+](=O)[O-])cc1,-0.34%
12,COCC1CCN(C(=O)CCc2nnc(C3(c4ccc(Cl)cc4)CCC3)o2)C1 (stereo unspecified),-0.39%
13,COc1ccc(CCC(=O)c2ccc(OC)cc2)cc1,-0.9%
14,CCCCN(C(=O)c1nn(C)c(=O)c2ccccc12)c1c(N)n(CCC)c(=O)[nH]c1=O,0.08%
15,Cc1onc(-c2c(Cl)cccc2Cl)c1C(=O)NNC(=O)c1c(-c2c(Cl)cccc2Cl)noc1C,0.81%
16,O=C(NCCc1nnc2ccc(SCC(=O)N3CCOCC3)nn12)c1ccccc1,-0.68%
17,CCOC(=O)N1CCN(CCC(=O)Nc2ccccc2)CC1,0.3%
18,O=C(/C=C(O)/C=C/c1ccc(O)cc1)/C=C/c1ccc(O)cc1,76.2% (active)
19,Cc1nc2c(ncn2-c2ccccc2)c(=O)n1NC(=O)CN1CCCC1,0.46%
20,CC1CCN(c2c(NCc3ccc(C(=O)NCc4ccccc4)cc3)c(=O)c2=O)CC1,0.76%
21,CN1C(=O)c2cccc3c(N)ccc(c23)C1=O,133% (active)
22,CC(C)c1nc(SCC(=O)Nc2cccc(C(=O)O)c2)c2c3c(sc2n1)CCCC3,6.28%
23,CCC(C(=O)Nc1ccc(C(C)C)cc1)c1ccccc1 (stereo unspecified),40.7% (active)
24,COc1cc(OC)cc(C(=O)NCC(=O)OCC(=O)NC(C)CCc2ccccc2)c1 (stereo unspecified),-0.08%

row,SMILES,activation
1,Cn1c2ccccc2c(=O)c2c(=O)n(Cc3ccco3)c(COc3ccccc3)nc21,2.23%
2,Cc1ccc(C(=O)Oc2ccc(C(=S)N3CCOCC3)cc2)cc1,1.56%
3,Cc1ccc(O)c(-c2cc(C(=O)NCc3ccccc3)[nH]n2)c1,0.3%
4,COc1ccc(C(=O)NC(=S)NNC(=O)c2c(-c3ccccc3)noc2C)cc1,70.5% (active)
5,CC/C(=N\NC(=O)c1ccccc1Cl)c1ccc(Br)s1,0.56%
6,N#CCN(C(=O)COC(=O)C1CC2CCCC(C1)C2=O)c1ccccc1 (stereo unspecified),-0.11%
7,COc1cc(OC)c(-n2cc(-c3ccc(Cl)cc3)[nH]c2=O)cc1Cl,38.5% (active)
8,NC(N)=Nc1nc2ccc(Br)cc2c(=O)[nH]1,0.39%
9,Cc1ccc(NC(=O)CSc2nn3c(=O)c(C)nnc3s2)cc1Cl,0.31%
10,CCN(CC)C(=O)N(CC)Cc1ccccc1,0.23%
11,CCOc1ccc(NC(=O)CSc2nncn2C)cc1,0.81%
12,Cc1nc2scc(-c3cccs3)c2c(=O)n1N,-0.59%
13,COc1ccc(C2C=C(c3ccc(Br)cc3)Nc3nc(NS(C)(=O)=O)nn32)cc1 (stereo unspecified),23.5% (active)
14,O=C(CSc1ncnc2sccc12)N1CCN(C(=O)c2cccs2)CC1,1.53%
15,COc1ccc(Cc2nnc(SCC(=O)N(c3ccccc3)C(C)C)n(N)c2=O)cc1,-1.17%
16,Brc1ccc(C2=CC(c3ccco3)n3ncnc3N2)cc1 (stereo unspecified),9.25%
17,Cc1cc(NC(=O)CCN2CCN(Cc3ccccc3)CC2)ccc1Br,26.5% (active)
18,CC(C)CC1(C)NC(=O)N(CC(=O)Nc2ccc3c(c2)OCCO3)C1=O (stereo unspecified),1.53%
19,Cc1ccc(C(=O)NCCNC(=O)c2cnccn2)cc1,0.28%
20,CCOC(=O)c1c(S(=O)(=O)Nc2ccc(CN3CCC(C)CC3)cc2)c(C)n(C)c1C,0.65%
21,C=CCSc1nc2c(c(=O)[nH]c(=O)n2C)n1Cc1ccccc1,0.69%
22,CCO[C@H]1OC(C(=O)N2CCCCCCC2)=C[C@@H](c2ccc(C(F)(F)F)cc2)[C@@H]1CCCO,-0.98%
23,CC(C)c1cc(NCc2ccccn2)n2c(nc3ccccc32)c1C#N,-0.18%
24,O=C(CCc1[nH]c2ccccc2c1Sc1ccccc1)N(CCO)CCO,0.05%

row,SMILES,activation
1,CC(=O)Nc1ccccc1Sc1ccc2c3c(cccc13)C(=O)N(c1ccc(C)cc1)C2=O,0.04%
2,Cc1ccc(C(=O)NCC(=O)OCc2nnc(-c3ccccc3)o2)cc1,1.89%
3,C=CCN(C(=O)Nc1ccc2oc(C)nc2c1)c1ccccc1,0.19%
4,CCN(CC)c1ccc2oc(=O)c(C)nc2c1,24.3% (active)
5,COc1ccccc1NC(=O)/C=C/C(N)=O,0.73%
6,CCOc1ccc2[nH]c3nc(SCC(=O)NC4CCCC4)nnc3c2c1,1.39%
7,CCOC(=O)C1(C)NC(c2ccco2)C2C(=O)N(c3ccccc3)C(=O)C21 (stereo unspecified),3.3%
8,COc1ccc(/C(N)=N/OC(=O)CCCc2ccccc2)cc1,-0.46%
9,C=CCOc1cccc(C2C(C(=O)c3ccc(C)o3)=C(O)C(=O)N2c2nnc(C)s2)c1 (stereo unspecified),78.1% (active)
10,O=C(Nc1ccc(Cl)cc1)Nc1ccc(Oc2cccnc2)nc1,15.2%
11,Cc1ccc(N(C(=O)c2snc(C(N)=O)c2N)C(C(=O)NCC2CCCO2)c2c[nH]c3ccccc23)cc1 (stereo unspecified),2.4%
12,CCn1c(C(C)C)n[nH]c1=S,0.69%
13,COc1cc(OC)cc(C(=O)N[C@H](C(=O)OCC(=O)NC(C)c2ccccc2)C(C)C)c1 (stereo partly specified),68.5% (active)
14,COc1ccc(C23NCCN2C(=O)c2ccccc23)cc1 (stereo unspecified),-0.14%
15,COc1cccc(C(=O)Nc2cc3c(cc2Br)OCCCO3)c1,-1.23%
16,Cc1noc(C)c1NC(=O)Nc1cccc2c1O[C@H](CN(C)C(=O)Nc1ccccc1)[C@@H](C)CN([C@H](C)CO)C2=O,0.98%
17,c1ccc(-c2cc3c(NCC4COc5ccccc5O4)ncnc3s2)cc1 (stereo unspecified),1.35%
18,CCc1ccc(NC(=O)Cn2nnc(C(=O)NCc3ccc(OC)cc3)c2N)cc1,0.71%
19,Cc1ccc(C(=O)NNC(=O)C(C)Oc2ccc3ccccc3c2)o1 (stereo unspecified),0.2%
20,Oc1ccc2ccc3cccc[n+]3c2c1,49.5% (active)
21,COc1ccc([C@H]2CC(=O)C=C(c3ccc(OC(F)(F)F)cc3)C2)cc1OC,1.96%
22,CCOC(=O)Cn1c(=O)oc2cc(S(=O)(=O)N(C)Cc3ccco3)ccc21,1.45%
23,COCCN(C(=O)CC1CCCCC1)c1c(N)n(CC(C)C)c(=O)[nH]c1=O,-0.63%
24,CCC(C(=O)Nc1ccc2c(c1)OCCO2)c1ccccc1 (stereo unspecified),1.12%
